Source: PubChem BioAssay (National Center for Advancing Translational Sciences (NCATS))
Sampled rows, rich in hits. Any-hit rate of the full collection: about 0.44%.
EPAC1 antag: qHTS for Antagonist of cAMP-regulated guanine nucleotide exchange factor 3 (EPAC1): primary screen | EPAC1 GEF assay, Rap1b-BODIPY-GDP exchange fluorescence | Potency, µM (doses to about 115 µM), usual class: inhibitors | actives 0.14% (n = 360,000); note: nearly all actives have a fitted effect of over 50% in size
Target sequence (O95398 whole entry, looked up): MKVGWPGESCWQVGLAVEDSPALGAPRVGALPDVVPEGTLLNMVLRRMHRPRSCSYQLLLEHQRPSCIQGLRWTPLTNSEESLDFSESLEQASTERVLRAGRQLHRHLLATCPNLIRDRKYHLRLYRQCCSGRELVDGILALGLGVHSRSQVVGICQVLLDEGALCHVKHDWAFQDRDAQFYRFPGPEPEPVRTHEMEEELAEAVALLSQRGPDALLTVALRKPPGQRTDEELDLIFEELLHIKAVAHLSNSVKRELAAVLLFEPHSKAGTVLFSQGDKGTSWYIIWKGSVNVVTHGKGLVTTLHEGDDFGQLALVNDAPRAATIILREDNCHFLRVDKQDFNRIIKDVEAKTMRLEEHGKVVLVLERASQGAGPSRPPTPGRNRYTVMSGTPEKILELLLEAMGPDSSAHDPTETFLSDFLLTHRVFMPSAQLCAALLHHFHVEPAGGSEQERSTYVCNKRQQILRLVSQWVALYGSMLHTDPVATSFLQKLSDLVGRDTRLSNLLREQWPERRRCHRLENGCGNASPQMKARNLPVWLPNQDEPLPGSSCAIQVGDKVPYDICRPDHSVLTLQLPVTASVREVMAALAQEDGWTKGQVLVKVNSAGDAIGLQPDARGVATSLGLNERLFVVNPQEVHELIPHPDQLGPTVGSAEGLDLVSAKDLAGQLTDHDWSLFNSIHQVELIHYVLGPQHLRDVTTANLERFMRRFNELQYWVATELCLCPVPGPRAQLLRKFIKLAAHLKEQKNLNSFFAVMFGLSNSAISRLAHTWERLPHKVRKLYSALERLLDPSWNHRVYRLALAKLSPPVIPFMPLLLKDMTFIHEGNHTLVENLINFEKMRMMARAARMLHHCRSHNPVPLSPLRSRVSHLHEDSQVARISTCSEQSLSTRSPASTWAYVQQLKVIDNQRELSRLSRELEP
USP2a block: qHTS Assay for Inhibitors of Ubiquitin-specific Protease USP2a Using CHOP2 as the Reporter. actives 0.01% (n = 330,000). USP2 core, Ub-CHOP2 coupled fluorogenic reporter, 485/531. AID 463254, 2010. Potency, µM (highest dose often 38.3 µM), actives largely listed as inhibitors. Ubiquitin carboxyl-terminal hydrolase 2 (Homo sapiens), O75604
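Deubiquitinase activity read as fluorescence (485/531 nm) after Ub-CHOP2 cleavage activates the enterokinase reporter on its substrate; USP2 core 10nM, Ub-CHOP2 and substrate 25nM each, 30min compound preincubation then 60min RT; data normalized to NEM, curves fitted.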
EPAC2 agonist: qHTS for Agonist of cAMP-regulated guanine nucleotide exchange factor 4 (EPAC2): primary screen. Potency, µM (titrated, usually from 154 µM), actives largely listed as activators. Rap guanine nucleotide exchange factor 4 (Homo sapiens), Q8WZA2. AID 720711, 2013. actives 0.079% (n = 360,000). EPAC2 activation, biochemical qHTS; response scale: 100% = 6.5 mM cAMP response; note: nearly all actives have a fitted effect of over 50% in size
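Nucleotide exchange monitored as fluorescence drop when BODIPY-GDP leaves Rap1B. Reaction: 100 nM EPAC2, 250 nM RAP1B-BODIPY-GDP, 50 uM GDP, room temperature, kinetic read over 30 min. Activity expressed relative to 6.5 mM cAMP.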
EPAC1 agonist: qHTS for Agonist of cAMP-regulated guanine nucleotide exchange factor 3 (EPAC1): primary screen | EPAC1 agonist qHTS, biochemical assay; response scale: 100% = response to 6.5 mM cAMP | Potency, µM (highest dose often 154 µM), actives largely listed as activators | actives 0.073% (n = 360,000); note: nearly all actives have a fitted effect of over 60% in size
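Multi-concentration qHTS readout: loss of Rap1B-bound BODIPY-GDP fluorescence driven by 100 nM EPAC1 with excess GDP (50 uM), monitored kinetically at room temperature; agonist response expressed relative to 6.5 mM cAMP.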
USP1-UAF1 inh: Inhibitors of USP1/UAF1: Primary Screen | Ubiquitin carboxyl-terminal hydrolase 1 (Homo sapiens), O94782 | Potency, µM (top dose mostly 57.1 µM), hits mostly inhibitors | actives 0.23% (n = 390,000) | recombinant USP1/UAF1, Ub-Rhodamine cleavage fluorescence; note: nearly all actives have a fitted effect of over 60% in size
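USP1/UAF1 complex at 1 nM was preincubated with compound for 15 min at room temperature, then Ub-Rho substrate (150nM final) was added. Fluorescence (480/540 nm) was read kinetically, 6 reads every 60 seconds.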
EPAC2 antagonist: qHTS for Antagonist of cAMP-regulated guanine nucleotide exchange factor 2 (EPAC2): primary screen. EPAC2 GEF exchange of Rap1B-BODIPY-GDP, fluorescence. Potency, µM (highest dose often 114 µM), hits mostly inhibitors. actives 0.18% (n = 360,000). AID 720708, 2013; note: nearly all actives have a fitted effect of over 45% in size
Each line names hits and unclear results; the compound was inactive in the other large screens. Calls come from the whole dose curve; as a rule, active = well fitted curve in the direction sought with a large enough effect; inconclusive = small, poorly fitted or top-dose-only effect, or another doubt; inactive = no such curve, though single readings can be large; an effect the other way counts as inactive or inconclusive.

CN(C)/C=C1\Oc2ccc3ccccc3c2C1=O	none
CCCn1c(N)c(N(CCOC)C(=O)CSCC(=O)Nc2cccc(C)c2)c(=O)[nH]c1=O	EPAC1 agonist 100µM
Cc1ccc(S(=O)c2ccc([N+](=O)[O-])c3nonc23)cc1 (stereo not given)	EPAC1 antag inconclusive, USP1-UAF1 inh 16µM, EPAC2 antagonist 50µM (no result: USP2a block)
N#Cc1c(SCC(=O)Nc2nncs2)sc2c(O)cc(=O)[nH]c12	EPAC1 antag 89µM, USP2a block inconclusive
Cc1ccc(CNC(=O)c2ccc3c(c2)nc(C)n3-c2cccc(F)c2)cc1	none (no result: EPAC1 antag, USP2a block, EPAC2 agonist, EPAC1 agonist, EPAC2 antagonist)
O=C(O)c1ccc(NC2=C(n3nnc4ccccc43)C(=O)c3ccccc3C2=O)cc1	USP1-UAF1 inh 16µM
CC(=O)[C@@H]1[C@@H](C(=O)c2ccccc2)[C@]2(C(=O)Nc3ccccc32)[C@H]2C=Cc3cc(F)ccc3N12	none
COc1ccccc1NS(=O)(=O)c1ccc(N/N=C/c2ccccc2OCC(=O)O)c([N+](=O)[O-])c1	EPAC1 antag inconclusive
CCCN1C(=O)c2ccccc2NC1c1ccc(Cl)c(Cl)c1 (stereo not given)	EPAC2 antagonist 28.2µM
O=C(Nc1ccccc1N1CCCCC1)c1cnccn1	EPAC2 antagonist 17.8µM
O=C(CSc1nc2cc(Cl)ccc2s1)c1cc2ccccc2o1	USP1-UAF1 inh 28.2µM
COc1cc(O)ccc1-c1nc2ccc(Br)cn2c1Nc1ccccc1C	none (no result: EPAC1 antag, USP2a block, EPAC2 agonist, EPAC1 agonist, EPAC2 antagonist)
CSC1=NSC2=NC(=O)/C(=C\c3ccc(OC(=O)c4ccco4)cc3)C(=N)N12	EPAC1 antag inconclusive
O=C(Cn1c(=O)n(-c2ccc(Cl)cc2)c(=O)c2sc3ccccc3c21)NC1CCCC1	none (no result: EPAC1 antag, USP2a block, EPAC2 agonist, EPAC1 agonist, EPAC2 antagonist)
CCSC1=NSC2=NC(=O)/C(=C\c3coc4ccccc4c3=O)C(=N)N12	USP2a block inconclusive, EPAC2 agonist 100µM, EPAC1 agonist 45µM, USP1-UAF1 inh 22µM
O=C(NNc1cc(N2CCOCC2)nc(N2CCOCC2)n1)c1ccc(Cl)c(Cl)c1	none
CCOC(=O)c1cc(S(=O)(=O)N2CCN(c3ccc(C(C)=O)cc3)CC2)[nH]n1	none (no result: EPAC1 antag, USP2a block, EPAC2 agonist, EPAC1 agonist, EPAC2 antagonist)
CCCc1cc2c(cc1N(C)S(=O)(=O)c1ccccc1)OCO2	EPAC2 antagonist 28µM (no result: USP2a block)
Cc1scc(CN2CCN(c3ccccc3F)CC2)c1C	none (no result: EPAC1 antag, USP2a block, EPAC2 agonist, EPAC1 agonist, EPAC2 antagonist)
Cc1ccc(S(=O)(=O)/N=C2\C(=O)c3ccccc3C([O-])=C2n2cc[n+](CCC(C)C)c2)cc1	USP1-UAF1 inh inconclusive
Cc1ccc(S(=O)(=O)/N=C2/C=C(Sc3ncn[nH]3)C(=O)c3ccccc32)cc1	EPAC1 antag 44.7µM, USP1-UAF1 inh 1µM, EPAC2 antagonist 20µM
COC(=O)CCC(=O)OC1(C)C(=O)C2=CN(c3ccccc3)C(c3ccc(OC)cc3)=CC2=C(Br)C1=O (stereo not given)	USP1-UAF1 inh inconclusive (no result: USP2a block)
CCN(CC)c1ccc2c(C)c(Cl)c(=O)oc2c1	EPAC2 antagonist inconclusive
CCN1C(=O)C(=CC=CN(C)c2ccccc2)SC1=S	EPAC2 agonist 89µM, EPAC1 agonist inconclusive, USP1-UAF1 inh inconclusive (no result: USP2a block)
CCOc1cc(/C=C2\C(=N)N3N=C(S(C)(=O)=O)SC3=NC2=O)ccc1OCCOc1cccc(OC)c1	EPAC1 antag 50µM, USP1-UAF1 inh inconclusive
C#Cc1ccc([C@H]2C=C(C(=O)NCc3ccccc3)O[C@@H](OCC)[C@@H]2CCCO)cc1	EPAC2 antagonist 25µM
Cn1nc(-c2ccccn2)nc2c(=O)n(C)c(=O)nc1-2	EPAC1 antag inconclusive, EPAC2 agonist inconclusive, USP1-UAF1 inh 0.032µM, EPAC2 antagonist inconclusive
COc1cc(OC)c(Nc2ncnc3onc(-c4cccc(Cl)c4)c23)cc1Cl	none (no result: EPAC1 antag, USP2a block, EPAC2 agonist, EPAC1 agonist, EPAC2 antagonist)
Cc1nc(N)sc1-c1csc(Nc2ncccn2)n1	EPAC2 agonist inconclusive, USP1-UAF1 inh inconclusive, EPAC2 antagonist 70.8µM
COCCN(C(=O)CSCC(=O)Nc1cccc(C)c1)c1c(N)n(Cc2ccccc2)c(=O)[nH]c1=O	USP1-UAF1 inh inconclusive
Cc1cccc(-n2c(C)cc(/C=C3\C(=N)N4N=C(CC(C)C)SC4=NC3=O)c2C)c1	none
COC(=O)CCC(=O)OC1(C)C(=O)C2=CN(Cc3ccc(OC)cc3)C(c3ccc(OC)cc3)=CC2=C(Br)C1=O (stereo not given)	none (no result: USP2a block)
NC1=C(Cl)C(=O)c2ccc(S(N)(=O)=O)cc2C1=O	EPAC1 antag inconclusive, USP1-UAF1 inh 1.26µM, EPAC2 antagonist inconclusive (no result: USP2a block)
O=C(Nc1ccccc1N1CCCC1)c1cccnc1	none
Cc1nc2ccccc2n1CCC(=O)O	none
CC(C)c1ccc(S(=O)(=O)/N=C2/C=C(Sc3ncn[nH]3)C(=O)c3ccccc32)cc1	EPAC1 antag 56.2µM, USP1-UAF1 inh 1.78µM, EPAC2 antagonist 89.1µM
